Laboratory results published in PubChem BioAssay AID1159580 (chemical genetic matrix, 2015).
The whole screen tested about 5,500 compounds, of which about 2,000 (36%) were called active. Roughly 18% stayed inconclusive and do not appear here. Rule as the data show it: active = normalized growth mostly below about 0.91 (no sharp cut-off); inconclusive = no clear call, values can overlap the other calls; inactive = mostly above about 0.92. The list shows a part of the results.

Test: chemical genetic growth profiling, strain panel (AID 1159580);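 also: tested at 20 µM; growth read once vehicle control cultures reached saturation at 30 °C; 1 = growth at the plate median or of vehicle wells; lower values mean less growth of the strain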
Details: S. cerevisiae deletion strains, growth OD
[1] = locus YHR030C, strain SLT2, hits give low values
[2] = locus YHR079C, strain IRE1, hits give low values
[3] = locus YJL095W, strain BCK1, hits give low values
[4] = locus YJR066W, strain TOR1, hits give low values
[5] = locus YLR113W, strain HOG1, hits give low values
[6] = locus YNL183C, strain NPR1, hits give low values
[7] = locus YOR231W, strain MKK1, hits give low values
[8] = locus YPL256C, strain CLN2, hits give low values

Measured: normalized growth

Cc1c[nH]c2ccccc12
inactive: [1] 0.992 | [2] 0.979 | [3] 0.999 | [4] 0.94 | [5] 0.945 | [6] 0.927 | [7] 1 | [8] 1.02

Cc1ccccc1/C=C/C1=NCCN1
inactive: locus YAL013W, strain DEP1, hits give low values 0.997 | locus YAL040C, strain CLN3, hits give low values 1.09 | locus YCL061C, strain MRC1 (second series), hits give low values 1.01 | locus YDR150W, strain NUM1, hits give low values 1.02 | locus YDR363W, strain ESC2, hits give low values 0.999 | locus YER002W, strain NOP16, hits give low values 1.01 | locus YGR078C, strain PAC10, hits give low values 0.982 | locus YJR075W, strain HOC1, hits give low values 0.997 | locus YMR263W, strain SAP30, hits give low values 0.995 | locus YMR307W, strain GAS1, hits give low values 0.978 | locus YNL175C, strain NOP13, hits give low values 1 | locus YNL197C, strain WHI3, hits give low values 0.993 | locus YNL224C, strain SQS1, hits give low values 0.991 | locus YOR083W, strain WHI5 (second series), hits give low values 0.991

Cc1ccccc1/C=C/c1c[nH]c2ccccc12
active: [5] 0.784
inactive: locus YAR019C, strain CDC15, hits give low values 0.937 | locus YBL105C, strain PKC1, hits give low values 0.961 | locus YBR135W, strain CKS1, hits give low values 0.946 | locus YBR136W, strain MEC1, hits give low values 0.954 | locus YBR160W, strain CDC28, hits give low values 0.951 | locus YDL017W, strain CDC7, hits give low values 0.955 | locus YDL028C, strain MPS1, hits give low values 0.963 | locus YDL101C, strain DUN1, hits give low values 0.953 | locus YDL108W, strain KIN28, hits give low values 0.949 | locus YDL132W, strain cdc53, hits give low values 0.942 | locus YDL214C, strain PRR2, hits give low values 0.902 | locus YDR052C, strain DBF4, hits give low values 0.95 | locus YDR054C, strain cdc34, hits give low values 0.985 | locus YDR226W, strain ADK1, hits give low values 0.949 | locus YDR477W, strain SNF1, hits give low values 0.924 | locus YER123W, strain YCK3, hits give low values 0.855 | locus YER133W, strain GLC7, hits give low values 0.906 | locus YFL009W, strain cdc4, hits give low values 0.945 | locus YFL029C, strain CAK1, hits give low values 0.92 | locus YFR003C, strain YPI1, hits give low values 0.958 | locus YFR019W, strain FAB1, hits give low values 0.924 | locus YFR028C, strain CDC14, hits give low values 0.955 | locus YGR040W, strain KSS1, hits give low values 0.916 | locus YGR052W, strain FMP48, hits give low values 0.965 | locus YGR092W, strain DBF2, hits give low values 0.858 | [1] 0.921 | [2] 0.948 | locus YHR082C, strain KSP1, hits give low values 0.937 | locus YHR205W, strain SCH9, hits give low values 0.88 | locus YIL147C, strain SLN1, hits give low values 0.956 | [3] 0.946 | locus YJL128C, strain PBS2, hits give low values 0.906 | locus YJL157C, strain FAR1, hits give low values 0.895 | locus YJR016C, strain ILV3, hits give low values 0.952 | locus YJR066W, strain TOR1 (second series), hits give low values 0.882 | [4] 0.955 | locus YKL048C, strain ELM1, hits give low values 0.948 | locus YKL067W, strain YNK1, hits give low values 0.91 | locus YKL101W, strain HSL1, hits give low values 0.94 | locus YKL193C, strain SDS22, hits give low values 0.948 | locus YKL203C, strain TOR2, hits give low values 0.989 | locus YLR133W, strain CKI1, hits give low values 0.931 | locus YLR403W, strain SFP1, hits give low values 0.893 | locus YML070W, strain DAK1, hits give low values 0.891 | locus YMR001C, strain CDC5, hits give low values 0.937 | locus YMR205C, strain PFK2 (second series), hits give low values 0.934 | locus YMR277W, strain FCP1, hits give low values 0.959 | locus YNL006W, strain LST8, hits give low values 0.955 | locus YNL020C, strain ARK1, hits give low values 0.912 | locus YNL161W, strain CBK1, hits give low values 0.953 | [6] 0.94 | locus YNL207W, strain RIO2, hits give low values 0.948 | locus YNL222W, strain SSU72, hits give low values 0.946 | locus YNL307C, strain MCK1 (second series), hits give low values 0.941 | locus YOL078W, strain AVO1, hits give low values 0.946 | locus YOL136C, strain PFK27, hits give low values 0.887 | locus YOR061W, strain CKA2, hits give low values 0.895 | locus YOR119C, strain RIO1, hits give low values 0.943 | [7] 0.923 | locus YOR329C, strain SCD5, hits give low values 0.961 | locus YPL031C, strain PHO85, hits give low values 0.914 | locus YPL153C, strain RAD53, hits give low values 0.931 | locus YPL204W, strain HRR25, hits give low values 0.941 | locus YPL209C, strain IPL1, hits give low values 0.95 | [8] 0.91 | locus YPR025C, strain CCL1, hits give low values 0.955 | locus YPR106W, strain ISR1, hits give low values 0.964 | locus YPR111W, strain DBF20, hits give low values 0.952 | strain NNK1, hits give low values 0.961 | strain TSCII, hits give low values 0.947
